Measured values published in PubChem BioAssay.
Active and inactive are the calls of the source. Unless noted, no rule for the calls is given here.

Assays:
[1] = compounds binding Alexa647 anti-His antibody – biochemical, small-molecule microarray, 635 nm fluorescence, artefact control for SMM control protein annotation, primary screen (AID 1128); settings: higher = more signal;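 also: score merges feature fluorescence with signal-to-noise for each printed compound spot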
[2] = tested on: Human papillomavirus type 1a E7 protein (residues 1-88); assay: HPV1a E7 small-molecule binders, primary screen, biochemical, small-molecule microarray, residues 1-88, 635 nm (AID 1129); settings: small-molecule microarray binding, fluorescence 635 nm; higher = more signal
[3] = molecular target: Focal adhesion kinase 1 (Homo sapiens) (UniProt Q05397); assay: PTK2 protein binding on printed compound slides – biochemical, small-molecule microarray, 635/667 nm fluorescence, BSA, DTT, primary screen (AID 1130); settings: 635 nm fluorescence, higher = more signal;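 also: composite of spot emission at 667 nm and signal to noise over triplicate slides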
Sequence of Focal adhesion kinase 1 (Homo sapiens) (Q05397 whole entry, looked up): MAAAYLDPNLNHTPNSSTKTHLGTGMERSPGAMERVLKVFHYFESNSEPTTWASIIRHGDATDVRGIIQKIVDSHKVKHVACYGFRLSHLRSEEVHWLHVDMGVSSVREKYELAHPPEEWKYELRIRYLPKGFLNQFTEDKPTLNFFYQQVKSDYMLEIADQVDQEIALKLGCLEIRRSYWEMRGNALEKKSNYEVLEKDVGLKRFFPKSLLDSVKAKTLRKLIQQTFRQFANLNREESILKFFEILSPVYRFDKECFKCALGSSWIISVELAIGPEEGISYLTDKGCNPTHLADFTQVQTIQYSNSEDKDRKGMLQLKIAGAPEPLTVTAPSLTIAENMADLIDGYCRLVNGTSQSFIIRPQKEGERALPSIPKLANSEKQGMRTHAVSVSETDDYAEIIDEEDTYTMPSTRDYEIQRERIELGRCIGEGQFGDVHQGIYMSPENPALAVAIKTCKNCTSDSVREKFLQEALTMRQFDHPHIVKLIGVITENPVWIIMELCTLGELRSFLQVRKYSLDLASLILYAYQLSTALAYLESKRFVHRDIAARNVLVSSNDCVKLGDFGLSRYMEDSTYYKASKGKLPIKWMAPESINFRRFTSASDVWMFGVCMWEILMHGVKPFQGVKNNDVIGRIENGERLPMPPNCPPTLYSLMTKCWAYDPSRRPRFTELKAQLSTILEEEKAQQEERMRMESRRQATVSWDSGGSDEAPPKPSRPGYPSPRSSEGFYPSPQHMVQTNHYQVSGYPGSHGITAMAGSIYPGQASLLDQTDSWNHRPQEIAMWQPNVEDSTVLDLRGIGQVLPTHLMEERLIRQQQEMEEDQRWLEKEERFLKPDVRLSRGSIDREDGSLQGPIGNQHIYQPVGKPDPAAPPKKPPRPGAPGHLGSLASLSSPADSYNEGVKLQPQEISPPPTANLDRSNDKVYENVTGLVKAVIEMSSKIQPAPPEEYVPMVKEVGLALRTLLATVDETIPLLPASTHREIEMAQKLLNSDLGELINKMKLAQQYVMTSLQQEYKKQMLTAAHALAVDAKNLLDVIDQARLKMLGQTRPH

[4] = tested on: Fibrinogen (Alexa647-labelled); assay: Alexa647-fibrinogen binding to printed small molecules – biochemical, small-molecule microarray, 635/667 nm fluorescence, artefact control for SMM control-protein annotation, profiling panel (AID 1131); settings: fibrinogen-A647 binding fluorescence, higher = more signal;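 also: z-score merges 667 nm fluorescence with per-spot signal-to-noise over triplicate slides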
[5] = molecular target: Follistatin (Homo sapiens) (UniProt P19883); assay: FST protein binding to printed compounds – biochemical, small-molecule microarray, 635/667 nm fluorescence, primary screen (AID 1132); settings: 635 nm fluorescence, higher = more signal
Sequence of Follistatin (Homo sapiens) (P19883 whole entry, looked up): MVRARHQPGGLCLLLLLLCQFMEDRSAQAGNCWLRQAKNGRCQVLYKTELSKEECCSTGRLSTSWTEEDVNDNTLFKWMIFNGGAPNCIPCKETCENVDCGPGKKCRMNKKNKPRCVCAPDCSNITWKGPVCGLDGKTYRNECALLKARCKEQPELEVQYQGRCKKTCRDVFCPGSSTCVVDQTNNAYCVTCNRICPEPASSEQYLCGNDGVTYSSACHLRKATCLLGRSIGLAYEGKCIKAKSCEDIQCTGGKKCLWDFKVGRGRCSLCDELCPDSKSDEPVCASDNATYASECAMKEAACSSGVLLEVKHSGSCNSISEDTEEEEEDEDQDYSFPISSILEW

[6] = molecular target: Fibroblast growth factor 2 (Homo sapiens) (UniProt P09038); assay: basic fibroblast growth factor binding to printed compounds – biochemical, small-molecule microarray, 635/667 nm fluorescence, primary screen (AID 1133); settings: FGF2, fluorescence 635/667, higher = more signal
Sequence of Fibroblast growth factor 2 (Homo sapiens) (P09038 whole entry, looked up): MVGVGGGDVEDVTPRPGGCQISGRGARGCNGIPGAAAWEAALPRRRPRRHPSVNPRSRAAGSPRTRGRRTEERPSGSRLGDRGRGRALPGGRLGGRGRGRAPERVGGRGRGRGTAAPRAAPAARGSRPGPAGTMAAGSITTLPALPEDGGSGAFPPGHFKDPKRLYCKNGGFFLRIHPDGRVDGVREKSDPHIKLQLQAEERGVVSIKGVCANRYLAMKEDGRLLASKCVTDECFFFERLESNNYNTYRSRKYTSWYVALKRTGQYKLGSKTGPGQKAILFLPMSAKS

[7] = JC-1 mitochondrial potential readout, lung cancer cells – cell-based, A549, JC-1 fluorescence, basal, 24 h, 100 nL, profiling panel (AID 1138); settings: higher = more signal;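 also: A549 lung adenocarcinoma cells under basal conditions with no added stimulus; test concentration not given here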
Lefty1 = Lefty1 protein binding to printed compounds – biochemical, small-molecule microarray, 635/667 nm fluorescence, primary screen (AID 1139); settings: fluorescence 635/667, higher = more signal
[8] = tested on: wheat germ agglutinin (Triticum aestivum), Alexa647-labelled; assay: Alexa647-WGA lectin binding to printed small molecules – biochemical, small-molecule microarray, 635/667 nm fluorescence, artefact control for SMM control-protein annotation, profiling panel (AID 1140); settings: WGA-A647 binding, 635 nm fluorescence, higher = more signal;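 also: score merges 667 nm feature emission with signal to noise over triplicate slides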
[9] = molecular target: Luciferin 4-monooxygenase (Photinus pyralis) (UniProt P08659); assay: inhibition of purified Photinus pyralis luciferase – biochemical, luminescence, purified enzyme, 2006 set, primary screen (AID 1141); settings: purified firefly luciferase, SteadyGlo luminescence, 30 min; higher = more signal, called active from +8 up or from −8 down;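 also: cell-free assay with purified firefly luciferase at 100 ng per well in PBS; test concentration not given here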
Sequence of Luciferin 4-monooxygenase (Photinus pyralis) (P08659 whole entry, looked up): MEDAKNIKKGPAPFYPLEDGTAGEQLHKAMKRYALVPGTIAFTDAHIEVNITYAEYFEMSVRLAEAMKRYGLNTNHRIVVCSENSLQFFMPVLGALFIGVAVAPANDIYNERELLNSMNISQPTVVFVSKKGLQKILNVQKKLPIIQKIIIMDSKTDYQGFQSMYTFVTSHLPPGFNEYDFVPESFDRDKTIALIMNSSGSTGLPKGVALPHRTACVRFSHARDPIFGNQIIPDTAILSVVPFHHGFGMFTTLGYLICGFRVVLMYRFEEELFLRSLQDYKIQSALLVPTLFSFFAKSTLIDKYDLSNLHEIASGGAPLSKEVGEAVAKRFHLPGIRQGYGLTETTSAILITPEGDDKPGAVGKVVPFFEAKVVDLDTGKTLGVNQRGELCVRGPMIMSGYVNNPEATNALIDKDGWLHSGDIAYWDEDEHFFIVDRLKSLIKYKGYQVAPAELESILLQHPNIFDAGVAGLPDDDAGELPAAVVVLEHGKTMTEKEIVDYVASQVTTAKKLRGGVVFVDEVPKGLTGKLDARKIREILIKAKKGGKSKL

[10] = tested on: Wnt5a (protein binding on small-molecule microarray); assay: small molecules binding Wnt5a protein – biophysical, small-molecule microarray, 635/667 nm fluorescence, primary screen (AID 1142); settings: 635 nm fluorescence, higher = more signal;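 also: fluorescence read at 667 nm with signal to noise per printed feature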
[11] = ATP-based viability of Huh7 replicon cells – cell-based, CellTiter-Glo luminescence, basal, 48 h, cytotoxicity control for HCV replication inhibitor project, primary screen (AID 1143); settings: higher = more signal, called active from +8 up or from −8 down;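 also: Huh7 hepatoma cells carrying a hepatitis C replication reporter with no stimulus; test concentration not given here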
[12] = Pseudomonas biofilm growth suppression – PAO1 strain, BacTiter-Glo luminescence, LB-PBS, primary screen (AID 1144); settings: P. aeruginosa PAO1 biofilm, 12 h, higher = more signal
[13] = basal CRE-LacZ reporter activity in PC12 – cell-based, unstimulated, primary screen (AID 1145); settings: no forskolin, luminescence, 4.5 h, higher = more signal, called active from +8 up or from −8 down
[14] = forskolin-driven CRE-LacZ activity in PC12 – cell-based, CRE-LacZ reporter, forskolin-stimulated, primary screen (AID 1146); settings: luminescence, 4.5 h, higher = more signal, called active from +8 up or from −8 down;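 also: PC12 cells with 6xCRE LacZ reporter stimulated by forskolin 10 µM; beta-galactosidase reporter signal reflecting CREB driven transcription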
[15] = molecular target: Streptavidin (Streptomyces avidinii) (UniProt P22629); assay: compounds binding control protein streptavidin – biophysical, small-molecule microarray, 635/667 nm fluorescence, artefact control for SMM compound annotation, primary screen (AID 1147); settings: higher = more signal;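 also: signal reflects streptavidin binding to arrayed compounds as a control protein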
Sequence of Streptavidin (Streptomyces avidinii) (P22629 whole entry, looked up): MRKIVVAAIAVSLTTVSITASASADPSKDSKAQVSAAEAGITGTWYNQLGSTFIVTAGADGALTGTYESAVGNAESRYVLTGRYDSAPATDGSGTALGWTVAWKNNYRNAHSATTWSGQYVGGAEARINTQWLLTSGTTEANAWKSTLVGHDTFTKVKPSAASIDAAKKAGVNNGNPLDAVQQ

[16] = probe aInhba binding on compound microarray – biochemical, small-molecule microarray, 635/667 nm fluorescence, primary screen (AID 1148); settings: higher = more signal;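 also: score merges 667nm spot fluorescence with signal-to-noise for antibody binding to printed compounds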
Torsin-1A (Homo sapiens) [17] = molecular target: Torsin-1A (Homo sapiens) (UniProt O14656); assay: TOR1A wild-type binding on microarray – cell lysate, small-molecule microarray, lysate, 635/667 nm, primary screen (AID 1149); settings: COS7 hTOR1A-WT lysate, 635 nm fluorescence, higher = more signal
Sequence of Torsin-1A (Homo sapiens) (O14656 whole entry, looked up): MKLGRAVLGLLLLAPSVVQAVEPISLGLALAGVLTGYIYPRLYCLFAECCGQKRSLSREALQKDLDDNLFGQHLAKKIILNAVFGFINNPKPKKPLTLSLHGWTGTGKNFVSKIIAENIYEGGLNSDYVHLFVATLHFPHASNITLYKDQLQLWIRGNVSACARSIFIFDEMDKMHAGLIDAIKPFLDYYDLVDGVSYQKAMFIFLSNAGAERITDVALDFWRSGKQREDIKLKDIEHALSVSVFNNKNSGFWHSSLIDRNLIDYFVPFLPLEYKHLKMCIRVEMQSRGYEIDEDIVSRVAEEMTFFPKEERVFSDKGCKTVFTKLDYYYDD

Torsin-1A (Homo sapiens) [18] = molecular target: Torsin-1A (Homo sapiens) (UniProt O14656); assay: torsin A mutant lysate binding on microarrays – cell lysate, small-molecule microarray, COS7 lysate, 635/667 nm fluorescence, primary screen (AID 1150); settings: COS7 hTOR1A mutant lysate, 635 nm fluorescence, higher = more signal;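 also: score pools 667 nm emission and signal to noise measuring lysate protein binding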
[19] = tested on: Sonic hedgehog protein (Shh); assay: Sonic hedgehog microarray binding compounds – biochemical, small-molecule microarray, 635/667 nm fluorescence, primary screen (AID 1151); settings: 635 nm fluorescence, higher = more signal;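 also: Shh protein binding to compounds spotted on small-molecule microarray slides; score combines spot fluorescence intensity with signal-to-noise across triplicate slides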

| SMILES | composite z-score [1] | composite z-score [2] | composite z-score [3] | composite z-score [4] | composite z-score [5] | composite z-score [6] | z-score [7] | composite z-score (Lefty1) | composite z-score [8] | z-score [9] | composite z-score [10] | z-score [11] | z-score [12] | z-score [13] | z-score [14] | composite z-score [15] | composite z-score [16] | composite z-score (Torsin-1A (Homo sapiens) [17]) | composite z-score (Torsin-1A (Homo sapiens) [18]) | composite z-score [19] |
| --- | --- | --- | --- | --- | --- | --- | --- | --- | --- | --- | --- | --- | --- | --- | --- | --- | --- | --- | --- | --- |
| COC(=O)[C@@]1(Cc2ccc(OC)cc2)[C@H]2c3cc(C(=O)N4CCCC4)n(CCN4CCOCC4)c3C[C@H]2CN1C(=O)c1ccccc1 | 0.954 | 1.19 | 1.75 | 0.998 | 0.193 | -0.125 | 0.892 | -0.499 | 0.76 | 1.12 (inactive) | 2.64 | -0.267 (inactive) | 0.356 (inactive) | 0.966 (inactive) | 1.64 (inactive) | 2.02 | 1.75 | 0.27 | 1.71 | -0.641 |
| NC(=O)[C@]1(Cc2ccccc2)N=C(c2ccc(OCCCO)cc2)O[C@@H]1c1ccccc1 | 1.15 | 1.12 | 0.246 | 0.977 | 0.368 | -0.555 | -1.04 | -0.524 | 1.05 | -0.354 (inactive) | 0.0788 | -2.3 (inactive) | -0.783 (inactive) | 5.59 (inactive) | 1.49 (inactive) | 0.452 | 0.0872 | -0.783 | -0.0179 | -0.955 |
| COCCOC(=O)N1C(=O)[C@@]2(c3cc(C#Cc4ccc(OC)cc4)ccc31)[C@H](C(N)=O)[C@H]1C(=O)O[C@H](c3ccccc3)[C@H](c3ccccc3)N1[C@@H]2c1ccc(O)cc1 | -0.994 | -0.923 | -0.582 | -1.48 | -0.694 | -2.13 | -0.335 | -2.08 | 0.17 | -0.245 (inactive) | 0.115 | -4.24 (inactive) | 0.0989 (inactive) | 0.0776 (inactive) | -0.844 (inactive) | -1.23 | 0.295 | -1.2 | -1.29 | -0.692 |
| O=C1O[C@H](c2ccccc2)[C@H](c2ccccc2)N2[C@H]1[C@@H](C(=O)N1CCCCCCC1)[C@]1(C(=O)Nc3ccc(C#CC4=CCCCC4)cc31)[C@H]2c1ccc(O)cc1 | 3.04 | 1.36 | 5.6 | 0.535 | 1.56 | 1.22 | -0.233 | 1.82 | 1.81 | 0.289 (inactive) | 2.45 | -5.14 (inactive) | -1.54 (inactive) | -1.43 (inactive) | -0.464 (inactive) | 4.23 | 1.98 | 3.97 | 3.82 | 2.29 |
| COCCCNC(=O)[C@@]1(Cc2ccccc2I)c2ccccc2C(=O)N(Cc2ccccc2)[C@H]1c1ccc(CO)cc1 | 0.536 | -0.726 | -0.548 | -1.03 | -1.6 | -1.21 | 1.28 | -1.94 | -1.27 | -0.751 (inactive) | -0.433 | -2.44 (inactive) | 0.202 (inactive) | 0.145 (inactive) | -1.06 (inactive) | -1.38 | -0.176 | -0.79 | -0.332 | -0.892 |
